Source: PubChem BioAssay (The Scripps Research Institute Molecular Screening Center)
The list is not random: actives were taken first. Their share in the collection is about 2.3%.
CHO-K1 Ca antag = counter-screen for M1 antagonists: effect in parental CHO-K1 cells; 360,000 compounds, 0.6% hits; AID 602250; inhibition, % at 3 µM; ATP-induced calcium, Fluo-8 fluorescence;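 active means inhibition above a per-plate cutoff, the plate's mean sample inhibition plus 3 SD, cut at about 24% in these data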;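 further: 0% = DMSO plus EC80 ATP and 100% = DMSO alone without ATP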
M1 PAM parental = nonselective calcium activators in parental CHO-K1 cells, primary screen, counter-screen for M1 PAM project, cell-based, Fluo-8 calcium fluorescence, full deck, 1536-well | activation, % at 3 µM | 360,000 compounds, 0.02% hits | ATP EC20; 0% at ATP EC20, 100% at ATP max;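 active means activation above the run cutoff, the mean activation of all test compounds plus 3 SD, cut at about 40% in these data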;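 further: peak over basal fluorescence ratio in a 140 s read after ATP addition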
CHRM1 PAM = human M1 muscarinic receptor positive allosteric modulators, primary screen, CHO-K1 cells, Fluo-8 calcium fluorescence, 1536-well; CHO-K1 hM1, ACh EC20; 0% = ACh EC20, 100% = maximal ACh; activation, % at 3 µM; 360,000 compounds, 0.088% hits; AID 588819, 2011; in the data active means activation above about 19%, passing the limit was not always enough
Target sequence (P11229 whole entry, looked up): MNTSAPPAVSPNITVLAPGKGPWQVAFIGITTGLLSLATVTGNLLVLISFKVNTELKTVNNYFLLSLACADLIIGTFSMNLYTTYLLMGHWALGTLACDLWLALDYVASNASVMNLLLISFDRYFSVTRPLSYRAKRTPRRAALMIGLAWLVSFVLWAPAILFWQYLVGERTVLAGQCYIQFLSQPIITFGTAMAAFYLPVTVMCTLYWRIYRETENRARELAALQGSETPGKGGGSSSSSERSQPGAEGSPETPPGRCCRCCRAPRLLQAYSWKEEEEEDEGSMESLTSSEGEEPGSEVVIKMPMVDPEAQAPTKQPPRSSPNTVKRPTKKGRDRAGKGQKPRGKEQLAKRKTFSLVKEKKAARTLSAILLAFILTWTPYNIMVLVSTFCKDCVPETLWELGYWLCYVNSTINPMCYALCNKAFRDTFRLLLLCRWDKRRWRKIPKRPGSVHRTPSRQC
CHRM1 agonist = human M1 muscarinic receptor agonists, primary screen, Fluo-8 calcium fluorescence, CHO-K1 cells, HTS; activation, % at 3 µM; Muscarinic acetylcholine receptor M1 (Homo sapiens), P11229; 360,000 compounds, 0.33% hits; CHO-K1 hM1, agonist mode; 0% DMSO, 100% acetylcholine EC100;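 active means activation above the run's mean compound activation plus 3 SD, cut at about 16% in these data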;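 further: peak over basal fluorescence ratio within a 140 s kinetic read after compound addition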
CHRM1 antagonist = human M1 muscarinic receptor antagonists, primary screen, CHO-K1 cells, Fluo-8 calcium fluorescence, 1536-well; CHO-K1 hM1, ACh EC80 antagonist; inhibition, % at 3 µM; 360,000 compounds, 1.3% hits; AID 588852, 2011;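 active means percent inhibition above its own plate's cutoff, namely the mean of that plate's compound wells plus 3 SD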;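 further: peak over basal fluorescence ratio during 140 s after agonist addition; 0% = ACh EC80 plus DMSO and 100% = DMSO alone without agonist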
M1 ag parental = counter-screen for M1 agonists: effect in parental CHO-K1 cells. 360,000 compounds, 0.48% hits. activation, % at 3 µM. Fluo-8 calcium fluorescence; scaled to maximal ATP response, vehicle zero. AID 602248, 2012; in the data active means activation above about 15%;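 further: untransfected CHO-K1 host cells lacking M1 receptor as counterscreen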
Active calls of the source: *; . = no result shown; ! = a repeat was not active.

SMILES	CHO-K1 Ca antag	M1 PAM parental	CHRM1 PAM	CHRM1 agonist	CHRM1 antagonist	M1 ag parental
COc1ccc(Cc2nc3ccc(C(=O)NC(C)Cc4ncccc4C)cc3o2)cc1OC (centres undefined)	17	-32	-10	0	15	8
CC1CCC(C(C)C)C(OC(=O)C[n+]2cc(-c3ccc(Cl)cc3)n3c2CCC3)C1 (centres undefined)	-3	10	-23	-2	85*	1
c1ccc(N2CC[N+]3(CCCC3)CC2)nc1	-8	11	-22	-9	54*	0
CCCN1CC(O)=C(C#N)C1=O	-10	18	10	-4	-6	0
O=C1C=C(NC(=O)Nc2ccc(Cl)c(Cl)c2)CCC1	30*	-2	-12	1	13	7
COc1cccc(CN(C)C(=O)c2cc(-c3cccs3)nc3ccccc23)c1	27*	5	-16	0	54*	6
C/C(=N\NC(=O)Cc1ccc(Cl)cc1)c1ccccc1O	2	0	1	-4	-6	1
CC1(c2nnnn2Cc2ccccc2)CCC(=O)N1CCc1c[nH]c2ccccc12 (centres undefined)	-6	18	.	.	.	10
Cc1ccc(S(=O)(=O)N2CCC(N3CCN(C)CC3)CC2)cc1Cl	-15	4	-21	-14	42*	0
CCN(CC)CCSc1nc2ccccc2n1Cc1ccccc1	-17	19	-30	-9	90*	1
COc1ccccc1-n1nc(C(=O)NCc2ccco2)c2ccccc2c1=O	1	4	-14	-2	15*	0
CC1CN(C(=O)c2ccc(S(=O)(=O)Nc3cccc(C(F)(F)F)c3)cc2)CC(C)O1 (centres undefined)	0	-9	-5	25*	10	21*
Cc1ccc([C@@H]2C[C@H]3[C@@H](CN2S(=O)(=O)c2ccc(C)cc2)C(=O)C[C@@H](c2ccccc2F)N3S(=O)(=O)c2ccc(C)cc2)cc1	17	-1	10	4	-2	0
CC(C)c1ccc(NC(=O)NN2CCOCC2)cc1	6	0	1	-4	7	-1
O=S(=O)(Nc1ccccn1)c1cnc(Cl)c(Br)c1	-9	26	1	-3	-8	1
COCCN1C(=O)c2ccccc2C(C(=O)NCCCN2CCCC2=O)C1c1c[nH]c2ccccc12 (centres undefined)	-12	21	13	-4	-11	1
Cc1c(C(=O)OCC(=O)N(C)c2ccccc2)oc2ccccc12	-9	5	-22	-5	33*	3
CCOC(=O)N1CCN(S(=O)(=O)c2ccc(Cl)cc2)CC1	-4	7	11	1	-14	1
CC(C)CC(c1nnnn1Cc1cccs1)N1CCN(c2nc3ccccc3s2)CC1 (centres undefined)	0	5	-16	-5	13	0
CCCN(C(=O)c1cccc(S(=O)(=O)N2CCN(C)CC2)c1)c1c(N)n(Cc2ccccc2)c(=O)[nH]c1=O	12	-13	-2	-3	12	0
Nc1nc(NCc2ccccc2)nc(NCc2ccccc2)c1[N+](=O)[O-]	-5	24	11	-3	-8	0
c1ccc(OCc2noc(CN3CCC(C4CCCCC4)C3)n2)cc1 (centres undefined)	-7	20	9	-9	-9	0
CCOC(=O)C1CCCN(CC(=O)Nc2cccc(C(C)=O)c2)C1 (centres undefined)	-10	19	8	-3	-3	1
CCOC(=O)C1CCN(CCC(=O)Nc2cc(C)ccc2C)CC1	-4	8	-2	-3	2	16*
CCN1CCN(CCNC(=O)c2ccc(/C=C3/Sc4ccccc4N(Cc4cccc(Cl)c4)C3=O)cc2)CC1	-2	1	-22	1	57*	6
SMILES	CHO-K1 Ca antag	M1 PAM parental	CHRM1 PAM	CHRM1 agonist	CHRM1 antagonist	M1 ag parental
CN(C)c1oc(/C=C/c2cccs2)nc1S(=O)(=O)c1ccccc1	0	19	11	-1	-12	1
NS(=O)(=O)c1cccc(Nc2nc3ccccc3nc2NS(=O)(=O)c2ccc(Cl)cc2)c1	-1	9	-1	-3	-4	0
CC1CC(C)CN(C(=O)COC(=O)c2cc(S(=O)(=O)N3CCOCC3)ccc2F)C1 (centres undefined)	7	-23	-18	-2	57*	0
CN(C)c1ccc(/C=N/n2c(-c3ccccc3Br)n[nH]c2=S)cc1	-4	13	-25	-6	32*	2
c1ccc2c(c1)CCN(c1ncnc3c1[nH]c1ccccc13)C2	22	3	-11	3	43*	11
CCN1C(=O)CC(C(=O)Nc2ccc(F)cc2)SC1=Nc1ccc2c(c1)OCO2 (centres undefined)	10	15	-3	-1	12	3
CC(=O)c1ccc(NC(=O)C(Cc2ccccc2)n2cccc2)cc1 (centres undefined)	-4	3	6	-3	-9	0
O=C(CC1SC(=Nc2ccccc2)N(CCCO)C1=O)Nc1ccc(Cl)cc1 (centres undefined)	8	8	-10	1	30*	7
CCN1CCN(C(=O)c2cc(=O)c3cc(C)ccc3o2)CC1	-12	17	6	-9	-6	1
O=C(CNc1cccc(S(=O)(=O)N2CCOCC2)c1)N1CCc2ccccc21	-1	-20	3	-3	-22	1
Cc1ccc2cccc(NC(=S)NC(=O)c3ccn(C)n3)c2n1	-13	-4	-3	-8	-18	1
CC(C)c1cccc(OCC(=O)Nc2ccc(S(=O)(=O)Nc3ccccn3)cc2)c1	-22	-2	4	-8	3	1
COC(=O)C1(c2ccccc2)NC(c2cccs2)C2C(=O)N(c3ccccc3)C(=O)C21 (centres undefined)	-14	31	14	41*	-17	12
CN(C)c1ncc(CN2CCC(CO)(CCCc3ccccc3)CC2)s1	-8	-2	3	20*	-11	0
Cc1ccc(C)c(SCC(=O)OCC(=O)NCCNC(=O)COC(=O)CSc2cc(C)ccc2C)c1	1	-2	6	-1	-4	1
Cc1cccc(C(=O)NC(C)C(c2cccs2)N2CCOCC2)c1 (centres undefined)	-3	12	-5	0	7	15*
O=C(NC(=S)NNC(=O)c1ccccc1O)c1ccc([N+](=O)[O-])cc1	-7	3	3	-3	2	1
COc1ccc2nc(C)cc(SCC(=O)O)c2c1	24*!	18	8	0	-27	0
COc1ccc(/C=C/C(=O)Nc2cccc(C(C)=O)c2)cc1	4	2	3	-3	3	19*
O=C(ONc1ccc(N=NC(=O)c2ccccc2O)cc1)c1ccccc1	28*	-16	-11	-4	20	0
CC(C)OC(=O)N(C)C[C@@H]1OCc2cnnn2CCCC(=O)N([C@H](C)CO)C[C@@H]1C	-6	21	6	-4	-7	1
